Shown is part of a subset that was picked to be rich in hits.
KDM5B inhibitor – Primary screen for KDM5B Histone Demethylases FDH-coupled qHTS | Lysine-specific demethylase 5B (Homo sapiens), Q9UGL1 | KDM5B demethylase, FDH-coupled NADH fluorescence (FDH is formaldehyde dehydrogenase) | Potency, µM (doses to about 57.7 µM), usual class: inhibitors | 220,000 compounds, 2.6% hits | AID 1347165, 2019; active = well fitted inhibition curve with a large enough effect; also: 0% is about no effect; nearly all actives have a fitted effect of over 70% in size
Target sequence (Q9UGL1 whole entry, looked up): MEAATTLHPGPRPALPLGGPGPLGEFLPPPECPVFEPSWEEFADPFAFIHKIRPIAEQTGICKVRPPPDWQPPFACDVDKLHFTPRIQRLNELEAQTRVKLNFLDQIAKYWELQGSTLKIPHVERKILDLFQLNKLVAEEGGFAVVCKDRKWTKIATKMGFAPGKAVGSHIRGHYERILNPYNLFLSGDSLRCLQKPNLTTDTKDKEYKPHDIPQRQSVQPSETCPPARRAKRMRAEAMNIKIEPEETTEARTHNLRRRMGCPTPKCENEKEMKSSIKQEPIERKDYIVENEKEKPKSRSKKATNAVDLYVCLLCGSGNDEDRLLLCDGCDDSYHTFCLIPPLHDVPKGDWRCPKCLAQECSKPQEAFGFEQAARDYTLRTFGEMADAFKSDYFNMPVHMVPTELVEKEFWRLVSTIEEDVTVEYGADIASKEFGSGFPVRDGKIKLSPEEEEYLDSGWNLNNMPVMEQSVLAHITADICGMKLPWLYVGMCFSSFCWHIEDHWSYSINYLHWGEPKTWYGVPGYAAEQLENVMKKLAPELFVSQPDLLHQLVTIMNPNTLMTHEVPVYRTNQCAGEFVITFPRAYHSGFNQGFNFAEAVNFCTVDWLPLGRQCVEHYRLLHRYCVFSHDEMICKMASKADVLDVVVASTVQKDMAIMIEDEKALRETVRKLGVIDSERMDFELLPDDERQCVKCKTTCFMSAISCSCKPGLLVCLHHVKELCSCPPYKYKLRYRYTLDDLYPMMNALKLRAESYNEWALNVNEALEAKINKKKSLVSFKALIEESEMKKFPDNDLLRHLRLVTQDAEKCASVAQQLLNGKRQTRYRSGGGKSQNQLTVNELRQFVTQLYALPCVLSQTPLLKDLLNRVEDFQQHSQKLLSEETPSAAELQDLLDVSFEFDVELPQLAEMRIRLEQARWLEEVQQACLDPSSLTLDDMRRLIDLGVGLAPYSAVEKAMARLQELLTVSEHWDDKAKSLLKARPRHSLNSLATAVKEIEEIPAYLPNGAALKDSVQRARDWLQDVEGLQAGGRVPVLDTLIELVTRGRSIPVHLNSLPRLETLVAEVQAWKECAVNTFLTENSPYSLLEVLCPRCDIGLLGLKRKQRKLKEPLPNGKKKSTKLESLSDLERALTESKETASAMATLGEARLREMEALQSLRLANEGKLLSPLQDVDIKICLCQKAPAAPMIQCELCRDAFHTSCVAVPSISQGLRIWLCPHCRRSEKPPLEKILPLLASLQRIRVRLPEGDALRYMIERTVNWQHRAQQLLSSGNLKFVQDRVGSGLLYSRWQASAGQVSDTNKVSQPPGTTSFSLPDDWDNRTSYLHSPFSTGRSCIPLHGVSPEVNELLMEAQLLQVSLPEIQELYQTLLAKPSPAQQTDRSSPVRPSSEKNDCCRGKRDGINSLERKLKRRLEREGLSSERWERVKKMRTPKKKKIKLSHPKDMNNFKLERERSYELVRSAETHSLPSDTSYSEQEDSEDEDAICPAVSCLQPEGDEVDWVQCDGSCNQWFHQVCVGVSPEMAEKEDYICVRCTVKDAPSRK
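Measured: NADH fluorescence change, 30 min, RT. System: KDM5BΔAP 200 nM final, H3K4me3 peptide, α-KG, Fe(II), ascorbate, NAD⁺ plus FDH, pH 7.5 HEPES. Compounds: titrated, 10 min pre-incubation with enzyme.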
* = called active by the depositor; i = inactive. Potency is read from the fitted curve at half-maximal effect.

SMILES	KDM5B inhibitor
COCC(=O)NC1CCCCCC1	i
O=S(=O)(NCCc1ccc(F)cc1)c1ccc2c(c1)CCCC2	i
Cc1nnnn1-c1cccc(C(=O)N2CCCC3(CC2)CNC(=O)O3)c1 (stereo not given)	i
CCCc1noc(-c2ccn3c(CNC(=O)c4cccc(C)c4)nnc3c2)n1	i
COC[C@@H]1CCCN1Cc1cn(-c2ccccc2C)nc1-c1ccc(OC)c(F)c1	i
CN1CCN(C(=O)C(C)(C)Oc2nn(CC3CC3)c3ccc(CN4CCCC4)cc23)CC1	35.5µM*
Cc1csc(NC(=O)CCc2ncc(-c3ccc(F)cc3F)o2)n1	i
COCCNc1ccc(-c2noc([C@@H]3CCCN3Cc3ccncc3)n2)cn1	28.2µM*
Cc1cc(C(F)(F)F)nc(CCNC(=O)C2NCCc3[nH]cnc32)n1 (stereo not given)	i
O=C(O)C1Cn2cccc2C(=O)N1Cc1cccnc1 (stereo not given)	i
COC(=O)CNC(=O)c1cc(-c2ccccc2OC)c2nncn2n1	i
CN(C)C(=O)c1ccc2c(c1)N(C)C(CC(=O)NC1(CO)CCCCC1)CO2 (stereo not given)	i
O=C(Nc1ccccc1F)N1CCC(N2C(=O)C3(CCCCC3)C2c2ccncc2)CC1 (stereo not given)	i
Cn1c([C@H]2CCN(Cc3ncc[nH]3)C2)nc2ccccc21	35.5µM*
Cc1cc(C)cc(NS(=O)(=O)c2c(C)[nH]c(C)c2C(=O)N2CCCC2)c1	i
COc1ccc(/C=C/c2nc3cc(C)c(C)cc3s2)c(OC)c1OC	i
COc1ccc(NC(=O)c2sc3c(c2C)C(c2cccc(O)c2)CC(=O)N3)cc1 (stereo not given)	i
CC(C)C[C@@H]1N[C@H](C(=O)N2CCN(C)CC2)Cc2cn(Cc3ccccn3)c3cccc1c23	i
CN(C)c1cccc(C(=O)NC2CCN(c3cc(-c4ccccc4)[nH]n3)CC2)c1	20µM*
Cc1ccc(C)c([S+](=O)([O-])c2nnn3c2nc(N2CCC(F)CC2)c2ccccc23)c1	79.4µM*
O=C(c1cc2ccccc2oc1=O)N1CCN(c2ccccc2)CC1	i
O=C(c1ccccc1)N1CCC(c2nc(C3CCOCC3)no2)CC1	i
Cc1ccc(-n2c(C3CCN(C(=O)c4ccco4)CC3)n[nH]c2=O)cc1	i
O=C1COc2ccc(OCc3cncs3)nc2CN1Cc1ccc(F)cc1	i
COc1ccc(NC(=O)Cn2c(=O)n(-c3cccc(C)c3)c(=O)c3c2cc(C)n3C)c(OC)c1	i
SMILES	KDM5B inhibitor
O=C(Cc1c[nH]c2ccccc12)N1CCC2(CC1)CC(CO)N(C(=O)c1ccccc1)C2 (stereo not given)	i
CN(C)Cc1nnc(C2CCCN(C(=O)CN(C)c3ccccc3)C2)n1C (stereo not given)	i
C=CCNC(=O)N1CC[C@@H](CC(=O)O)[C@@H](CC2=NCCc3cc(OC)ccc32)C1	35.5µM*
CSc1ccc(-c2noc(-c3nnn4c3COC(c3ccc(Cl)cc3)C4)n2)cc1 (stereo not given)	i
O=C(O)[C@@H]1CN(Cc2ccccc2)C[C@@H]1C(=O)N1CCN(c2ccccn2)CC1	22.4µM*
O=C(NCc1ccco1)c1cc(-c2ccccc2F)cc2c1OCCN2Cc1cccnc1	28.2µM*
O=C(Nc1ccccc1F)c1cc(CN2CCOCC2)on1	i
O=C(CN1Cc2nc(-c3ccsc3)ccc2OCC1=O)N1CCCC1	i
O=C(NC1CCCCCC1)C1CCC(Cn2cnnn2)CC1 (stereo not given)	i
Cc1cc(=O)n(CC(=O)N[C@@H]2CCOC[C@H]2Oc2ccccn2)nc1C	i
CC1=C[C@@H](CNS(=O)(=O)c2cccc(F)c2)[C@H](C(C)C)C[C@H]1CC(=O)O	i
Cc1ccccc1-c1noc(CSc2nnc(C3CC3)n2-c2ccccc2)n1	i
Cn1cc(CN2CCCC23CCN(c2ccc(C(F)(F)F)cn2)CC3)cc1C#N	28.2µM*
CC(=O)NC1(C)CCCN(Cc2cccc(Nc3ccncc3)c2)C1 (stereo not given)	i
COc1cc(C(=O)NC2CC2)ccc1C	i
COc1ccc(C(=O)Nc2ccc3c(c2)CN(Cc2ccc(F)cc2)C(=O)C(C)O3)c(OC)c1 (stereo not given)	31.6µM*
COCCN(C)C[C@@H]1CN(C(=O)c2cnc(SC)nc2)C[C@@H]1CO	i
O=C(c1cc(-c2ccco2)[nH]n1)N1CCN(c2ccccn2)CC1	i
CCOc1ccccc1-c1noc(CN2CCCc3c(C(=O)NC(C)C)cccc32)n1	i
Cn1c(C(=O)NCCNC(=O)c2ccccc2F)cc2ccccc21	i
CCCC1c2nccn2CCCN1C(=O)CCc1c(C)nn(C)c1C (stereo not given)	i
O=C(CCn1nnc2ccccc21)OCC(=O)c1ccc(Cl)cc1	i
Cc1ccc(NC(=O)O[C@@H]2CO[C@H]3[C@@H]2OC[C@@H]3Nc2nccc(-c3ccccc3)n2)cc1	28.2µM*
O=C(COC(=O)COc1ccc(C2SCCCS2)cc1)Nc1c(F)cccc1F	i
Cc1noc(C)c1-c1cc2cc(C(C)C)oc2c(NCCN2CCOCC2)n1	i
SMILES	KDM5B inhibitor
CN(C)CCNC(=O)c1ccc2c(=O)n3c(nc2c1)CCCCC3	i
CC(C)N1CCN(Cc2ccccc2C#Cc2ccccc2)CC1CCO (stereo not given)	i
COc1cccc(CN2CC[C@H](c3nc4ccccc4[nH]3)C2)c1	i
O=C(Cc1cccs1)N1CCC(Oc2ccccc2)C1 (stereo not given)	i
COc1ccc(C(=O)NCCc2ncc(C)n2C2CC2)cn1	i
NCCc1ccc(CN2C[C@@H]3CC[C@H](C2)N(Cc2ccccc2)C3)cc1	i
Cc1cc(=O)oc2c(C)c3oc(/C(=N/O)c4ccccc4)c(C)c3cc12	i
O=C(N[C@@H]1CN(C(=O)Nc2ccc(F)cc2)CCC[C@H]1O)c1ccc(OCCN2CCCC2)cc1	28.2µM*
Cc1cc(C(=O)CSc2nnc(C(C)Oc3ccc(F)cc3)o2)c(C)n1CC(F)(F)F (stereo not given)	i
COc1ccc(-c2nc3c(C)cccc3cc2CN2CCC[C@H]2CO)cc1OC	25.1µM*
Cc1cccc(NC(=O)CN2CCN(C(=O)NCc3ccccc3)CC2)c1C	i
COc1ccccc1CN1CCc2nc(C(=O)Nc3nc(C)cs3)oc2CC1	i
Cc1noc(C)c1-c1cc2c(cc(C)n2CCN(C)C)c(Nc2ccn(C)n2)n1	i
O=C(Cc1ccccc1)Nc1ccnn1C1CCN(Cc2cc3ccccc3s2)CC1	i
COc1ccc(C2CC(=O)Nc3ccsc32)cc1 (stereo not given)	i
CCCN(CC1CCOC1)C(=O)Nc1ccc(C)cc1Cl (stereo not given)	i
O=C1CO[C@H]2CN(Cc3ccc4c(c3)OCO4)C[C@H]2N1c1ccccc1	i
COc1ccccc1-c1cc(NCC2CCOCC2)c2onc(C)c2n1	i
C=CCNc1nc(C(=O)OCC(=O)c2ccc(C(C)(C)C)cc2)cs1	i
O=C(NCC1CCN(c2cc(-c3ccc(F)cc3)[nH]n2)CC1)c1ccc[nH]c1=O	i
CCc1ccc(-c2nc(SCc3cc(=O)n4nc(C)sc4n3)n[nH]2)cc1	i
CN1CCC2(C1)CN(CC1CC1)c1ccc(C(=O)NC3CCC3)cc12 (stereo not given)	35.5µM*
CC(=O)N1CCCN(C(=O)c2ccc3c(c2)NC(C)(CCCCc2ccccc2)CO3)CC1 (stereo not given)	i
CC(C)Oc1ccccc1CN1C(=O)C(=O)c2ccccc21	i
O=C(CSc1nc2ccccc2c(=O)n1-c1ccccc1Cl)NCC1CCCO1 (stereo not given)	i
SMILES	KDM5B inhibitor
O=S(=O)(Nc1nc2ccccc2nc1NCc1ccc(F)cc1)c1ccc(F)cc1	i
O=c1c2cc(-c3ccc(F)cc3)nn2ccn1CC(O)c1ccc2c(c1)OCO2 (stereo not given)	31.6µM*
COc1ccc(OC)c(NC(=O)Cn2ccc3c(Cl)cccc32)c1	i
O=C(Nc1ccc(Cl)c(Cl)c1)c1ccc(-c2ccccc2)cc1	i
COc1ccc(-c2ccnc3nc(C4CC4)nn23)c(F)c1	25.1µM*
COC(=O)c1c(C)cccc1NCC(=O)NC(=O)NC(C)C	i
COc1ccc(C(=O)Nc2ccc(-c3noc([C@@H]4CCCN4Cc4ccc(C(F)(F)F)cc4)n3)cn2)cc1	28.2µM*

Source: PubChem
